Results: PubChem BioAssay (NCATS)
Records with an inconclusive call do not appear. Active and inactive are the calls of the source. Calls follow the shape of the dose curve; as a rule, active = well fitted cell-killing curve with a large enough effect; inconclusive = small, poorly fitted or top-dose-only effect; inactive = flat fitted curve, though single readings scatter.

Test: Cellular viability qHTS for adrenocortical cancer (ACC) cell line NCI-H295R (AID 1963990); also: nearly all actives have a fitted effect of over 60% in size;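 as to activity change, negative = viability loss: 0% = DMSO only wells and -100% = full killing with cytotoxic reference compound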
Conditions: CellTiter-Glo ATP luminescence, 48 h; series mostly up to 46.1 µM; activity change, negative = viability loss: at the top concentration
Procedure, shortened: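 Viability of NCI-H295R after 48 h of treatment (final up to 46 uM) measured through cellular ATP luminescence.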
Potency is read from the fitted curve at half-maximal effect.

SMILES | activity change, negative = viability loss | Potency
O=C(c1ccc(F)cc1)C1CCN(CCn2c(=S)[nH]c3ccccc3c2=O)CC1 | -13.9% (inactive) | –
CC(=O)NCC(=O)N1[C@@H]2CC[C@H]1c1ccc(Nc3ncc(C(F)(F)F)c(NC4CCC4)n3)cc12 | – | 4.47 µM (active)
O=C(C1CCCCC1)N1CC(=O)N2CCCc3ccccc3C2C1 (configuration not stated) | – | 29.1 µM (active)
CC(C)NC[C@@H](O)COc1cccc2ccccc12 | -7.01% (inactive) | –
Cc1c(Cl)cccc1S(=O)(=O)Nc1nc(CCN2CCOCC2=O)cs1 | 5.08% (inactive) | –
O=C(Nc1ccccc1)OCC(CN1CCCCC1)OC(=O)Nc1ccccc1 (configuration not stated) | – | 23.1 µM (active)
COc1ccc(-n2c(SCCCN3C(=O)c4cccc5cccc(c45)C3=O)nnc2-c2ccncc2)cc1 | -16.5% (inactive) | –
OCCOCCN1CCN(C(c2ccccc2)c2ccc(Cl)cc2)CC1 (configuration not stated) | -29.3% (inactive) | –
CCCCC(CC)CN1CN(CC(CC)CCCC)CC(C)(N)C1 (configuration not stated) | -7.33% (inactive) | –
CN1C(=O)[C@@H](NC(=O)c2cc(Cc3ccccc3)on2)COc2ccccc21 | -6.6% (inactive) | –
CN(C(=O)CCCOc1ccc2[nH]c(=O)ccc2c1)C1CCCCC1 | -8.37% (inactive) | –
CCc1cc(Nc2nccc(-c3c(-c4ccc(OC)c(C(=O)Nc5c(F)cccc5F)c4)nc4ccccn34)n2)c(OC)cc1N1CCC(N2CCN(S(C)(=O)=O)CC2)CC1 | -15.4% (inactive) | –
